About 2,000 (36%) of roughly 5,500 compounds were called active. About 18% were inconclusive and are not listed. Cut-off read from the data, not from the text of the source: active = normalized growth mostly below about 0.91 (no sharp cut-off); inconclusive = no clear call, values can overlap the other calls; inactive = mostly above about 0.92. The list shows a part of the results.
Test: chemical genetic growth profiling, strain panel (AID 1159580);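 note: tested at 20 µM; growth read once vehicle control cultures reached saturation at 30 °C; 1 = growth at the plate median or of vehicle wells; lower values mean less growth of the strain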
Conditions: growth OD

Measured: normalized growth

C=C1C(=O)OC2CC1C(OC(C)=O)C/C(C)=C/CC/C(C)=C/CC[C@]2(C)O (some centres not stated)
inactive: S. cerevisiae deletion strains, locus YAL013W, strain DEP1, hits give low values 0.999 | S. cerevisiae deletion strains, locus YAL021C, strain ccr4, hits give low values 0.964 | S. cerevisiae deletion strains, locus YAL026C, strain drs2, hits give low values 0.987 | S. cerevisiae deletion strains, locus YAL030W, strain snc1, hits give low values 0.984 | S. cerevisiae deletion strains, locus YBL061C, strain skt5, hits give low values 1.01 | S. cerevisiae deletion strains, locus YBR009C, strain hhf1, hits give low values 1.01 | S. cerevisiae deletion strains, locus YBR021W, strain FUR4, hits give low values 1.03 | S. cerevisiae deletion strains, locus YBR023C, strain chs3, hits give low values 1.01 | S. cerevisiae deletion strains, locus YBR171W, strain sec66, hits give low values 0.994 | S. cerevisiae deletion strains, locus YBR229C, strain ROT2, hits give low values 1.02 | S. cerevisiae deletion strains, locus YBR231C, strain swc5, hits give low values 1.01 | S. cerevisiae deletion strains, locus YBR279W, strain paf1, hits give low values 0.996 | S. cerevisiae deletion strains, locus YCL011C, strain gbp2, hits give low values 1 | S. cerevisiae deletion strains, locus YCL016C, strain dcc1, hits give low values 1 | S. cerevisiae deletion strains, locus YCL029C, strain bik1, hits give low values 1.02 | S. cerevisiae deletion strains, locus YCL061C, strain MRC1, hits give low values 0.993 | S. cerevisiae deletion strains, locus YCL069W, strain vba3, hits give low values 0.987 | S. cerevisiae deletion strains, locus YCR088W, strain abp1, hits give low values 0.991 | S. cerevisiae deletion strains, locus YDL005C, strain med2, hits give low values 0.992 | S. cerevisiae deletion strains, locus YDL035C, strain GPR1, hits give low values 1.01 | S. cerevisiae deletion strains, locus YDL040C, strain nat1, hits give low values 0.981 | S. cerevisiae deletion strains, locus YDL074C, strain BRE1, hits give low values 1 | S. cerevisiae deletion strains, locus YDL101C, strain DUN1, hits give low values 1.01 | S. cerevisiae deletion strains, locus YDL185W, strain tfp1, hits give low values 1.02 | S. cerevisiae deletion strains, locus YDL192W, strain arf1, hits give low values 1 | S. cerevisiae deletion strains, locus YDR001C, strain nth1, hits give low values 0.982 | S. cerevisiae deletion strains, locus YDR069C, strain doa4, hits give low values 1.01 | S. cerevisiae deletion strains, locus YDR101C, strain arx1, hits give low values 1.03 | S. cerevisiae deletion strains, locus YDR137W, strain rgp1, hits give low values 0.935 | S. cerevisiae deletion strains, locus YDR150W, strain NUM1, hits give low values 1 | S. cerevisiae deletion strains, locus YDR159W, strain sac3, hits give low values 1.03 | S. cerevisiae deletion strains, locus YDR162C, strain NBP2, hits give low values 1.02 | S. cerevisiae deletion strains, locus YDR195W, strain ref2 1.02 | S. cerevisiae deletion strains, locus YDR297W, strain sur2, hits give low values 0.997 | S. cerevisiae deletion strains, locus YDR318W, strain mcm21, hits give low values 1 | S. cerevisiae deletion strains, locus YDR334W, strain swr1, hits give low values 1.01 | S. cerevisiae deletion strains, locus YDR335W, strain msn5, hits give low values 0.985 | S. cerevisiae deletion strains, locus YDR388W, hits give low values 1.01 | S. cerevisiae deletion strains, locus YDR392W, strain spt3, hits give low values 0.977 | S. cerevisiae deletion strains, locus YDR502C, strain sam2, hits give low values 1.03 | S. cerevisiae deletion strains, locus YEL003W, strain gim4, hits give low values 1.01 | S. cerevisiae deletion strains, locus YEL037C, strain rad23, hits give low values 0.99 | S. cerevisiae deletion strains, locus YEL061C, strain CIN8 (second series), hits give low values 0.994 | S. cerevisiae deletion strains, locus YEL061C, strain CIN8, hits give low values 1.02 | S. cerevisiae deletion strains, locus YER015W, strain faa2, hits give low values 1 | S. cerevisiae deletion strains, locus YER016W, strain bim1, hits give low values 0.992 | S. cerevisiae deletion strains, locus YER110C, hits give low values 1.02 | S. cerevisiae deletion strains, locus YER111C, strain swi4, hits give low values 0.995 | S. cerevisiae deletion strains, locus YER155C, strain BEM2 (second series), hits give low values 1.03 | S. cerevisiae deletion strains, locus YER155C, strain BEM2, hits give low values 1 | S. cerevisiae deletion strains, locus YER167W, strain BCK2, hits give low values 1.01 | S. cerevisiae deletion strains, locus YFR010W, strain ubp6, hits give low values 0.995 | S. cerevisiae deletion strains, locus YGL078C, strain dbp3, hits give low values 1.01 | S. cerevisiae deletion strains, locus YGL086W, strain mad1, hits give low values 1.02 | S. cerevisiae deletion strains, locus YGL167C, strain pmr1, hits give low values 0.988 | S. cerevisiae deletion strains, locus YGL173C, strain kem1, hits give low values 1.01 | S. cerevisiae deletion strains, locus YGL227W, strain vid30, hits give low values 0.989 | S. cerevisiae deletion strains, locus YGL240W, strain doc1, hits give low values 1.02 | S. cerevisiae deletion strains, locus YGL248W, strain PDE1, hits give low values 1.02 | S. cerevisiae deletion strains, locus YGL253W, strain hxk2, hits give low values 0.923 | S. cerevisiae deletion strains, locus YGR135W, strain pre9, hits give low values 1 | S. cerevisiae deletion strains, locus YGR252W, strain gcn5, hits give low values 1.01 | S. cerevisiae deletion strains, locus YHR013C, strain ard1, hits give low values 0.979 | S. cerevisiae deletion strains, locus YHR027C, strain rpn1, hits give low values 0.99 | S. cerevisiae deletion strains, locus YHR030C, strain SLT2, hits give low values 1.02 | S. cerevisiae deletion strains, locus YHR079C, strain IRE1 (second series), hits give low values 1.01 | S. cerevisiae deletion strains, locus YHR094C, strain hxt1, hits give low values 1.01 | S. cerevisiae deletion strains, locus YHR129C, strain ARP1, hits give low values 1.01 | S. cerevisiae deletion strains, locus YHR142W, strain chs7, hits give low values 1.01 | S. cerevisiae deletion strains, locus YHR200W, strain rpn10, hits give low values 1.02 | S. cerevisiae deletion strains, locus YIL066C, strain RNR3, hits give low values 1.01 | S. cerevisiae deletion strains, locus YIL073C, strain SPO22, hits give low values 0.983 | S. cerevisiae deletion strains, locus YIL125W, strain kgd1, hits give low values 1.01 | S. cerevisiae deletion strains, locus YIR030C, strain dcg1, hits give low values 1.01 | S. cerevisiae deletion strains, locus YJL092W, strain hpr5, hits give low values 0.988 | S. cerevisiae deletion strains, locus YJL095W, strain BCK1 (second series), hits give low values 0.998 | S. cerevisiae deletion strains, locus YJL095W, strain BCK1, hits give low values 1 | S. cerevisiae deletion strains, locus YJL115W, strain asf1, hits give low values 0.982 | S. cerevisiae deletion strains, locus YJL129C, strain trk1, hits give low values 1.01 | S. cerevisiae deletion strains, locus YJL134W, strain LCB3, hits give low values 1 | S. cerevisiae deletion strains, locus YJL154C, strain vps35, hits give low values 0.982 | S. cerevisiae deletion strains, locus YJL164C, strain tpk1, hits give low values 0.981 | S. cerevisiae deletion strains, locus YJL166W, strain qcr8, hits give low values 1 | S. cerevisiae deletion strains, locus YJL168C, strain set2, hits give low values 1.03 | S. cerevisiae deletion strains, locus YJL187C, strain SWE1 (second series), hits give low values 1.01 | S. cerevisiae deletion strains, locus YJL187C, strain SWE1, hits give low values 0.978 | S. cerevisiae deletion strains, locus YJR043C, strain POL32, hits give low values 1.04 | S. cerevisiae deletion strains, locus YJR075W, strain HOC1, hits give low values 0.999 | S. cerevisiae deletion strains, locus YKL009W, strain mrt4, hits give low values 0.998 | S. cerevisiae deletion strains, locus YKL068W, hits give low values 1.01 | S. cerevisiae deletion strains, locus YKL085W, strain MDH1 (second series), hits give low values 0.99 | S. cerevisiae deletion strains, locus YKL085W, strain MDH1, hits give low values 0.99 | S. cerevisiae deletion strains, locus YKL160W, strain elf1, hits give low values 0.982 | S. cerevisiae deletion strains, locus YKR001C, strain vps1, hits give low values 1.02 | S. cerevisiae deletion strains, locus YKR026C, strain gcn3, hits give low values 0.997 | S. cerevisiae deletion strains, locus YKR091W, strain srl3, hits give low values 0.981 | S. cerevisiae deletion strains, locus YLL001W, strain dnm1, hits give low values 0.973 | S. cerevisiae deletion strains, locus YLL026W, hits give low values 0.987 | S. cerevisiae deletion strains, locus YLL041C, strain sdh2, hits give low values 0.993 | S. cerevisiae deletion strains, locus YLR027C, strain aat2, hits give low values 1.01 | S. cerevisiae deletion strains, locus YLR039C, strain RIC1, hits give low values 0.894 | S. cerevisiae deletion strains, locus YLR058C, strain SHM2, hits give low values 1.02 | S. cerevisiae deletion strains, locus YLR102C, strain apc9, hits give low values 1.02 | S. cerevisiae deletion strains, locus YLR221C, strain rsa3, hits give low values 1.03 | S. cerevisiae deletion strains, locus YLR258W, strain gsy2, hits give low values 1 | S. cerevisiae deletion strains, locus YLR262C, strain YPT6 (second series), hits give low values 0.916 | S. cerevisiae deletion strains, locus YLR262C, strain YPT6, hits give low values 0.858 | S. cerevisiae deletion strains, locus YLR268W, strain sec22, hits give low values 1 | S. cerevisiae deletion strains, locus YLR320W, strain mms22, hits give low values 1.03 | S. cerevisiae deletion strains, locus YLR330W, strain CHS5, hits give low values 1.03 | S. cerevisiae deletion strains, locus YLR342W, strain FKS1 (second series), hits give low values 0.993 | S. cerevisiae deletion strains, locus YLR342W, strain FKS1, hits give low values 0.995 | S. cerevisiae deletion strains, locus YLR357W, strain rsc2, hits give low values 1.02 | S. cerevisiae deletion strains, locus YLR370C, strain arc18, hits give low values 0.998 | S. cerevisiae deletion strains, locus YLR371W, strain rom2, hits give low values 1.02 | S. cerevisiae deletion strains, locus YLR384C, strain iki3, hits give low values 0.997 | S. cerevisiae deletion strains, locus YLR418C, strain cdc73, hits give low values 1.06 | S. cerevisiae deletion strains, locus YML016C, strain PPZ1, hits give low values 1.01 | S. cerevisiae deletion strains, locus YML032C, strain rad52, hits give low values 1.01 | S. cerevisiae deletion strains, locus YML120C, strain ndi1, hits give low values 0.99 | S. cerevisiae deletion strains, locus YML124C, strain tub3, hits give low values 1.01 | S. cerevisiae deletion strains, locus YMR058W, strain fet3, hits give low values 0.99 | S. cerevisiae deletion strains, locus YMR078C, strain ctf18, hits give low values 1.01 | S. cerevisiae deletion strains, locus YMR125W, strain sto1, hits give low values 0.973 | S. cerevisiae deletion strains, locus YMR129W, hits give low values 0.997 | S. cerevisiae deletion strains, locus YMR205C, strain PFK2, hits give low values 0.985 | S. cerevisiae deletion strains, locus YMR223W, strain ubp8, hits give low values 1 | S. cerevisiae deletion strains, locus YMR231W, strain pep5, hits give low values 0.976 | S. cerevisiae deletion strains, locus YMR263W, strain SAP30, hits give low values 1.01 | S. cerevisiae deletion strains, locus YMR307W, strain GAS1, hits give low values 0.977 | S. cerevisiae deletion strains, locus YNL067W, strain RPL9B, hits give low values 1.01 | S. cerevisiae deletion strains, locus YNL071W, strain lat1, hits give low values 0.996 | S. cerevisiae deletion strains, locus YNL128W, strain TEP1, hits give low values 1.03 | S. cerevisiae deletion strains, locus YNL153C, strain GIM3, hits give low values 1.04 | S. cerevisiae deletion strains, locus YNL209W, strain ssb2, hits give low values 0.991 | S. cerevisiae deletion strains, locus YNL233W, strain BNI4, hits give low values 1.02 | S. cerevisiae deletion strains, locus YNL248C, strain rpa49, hits give low values 0.988 | S. cerevisiae deletion strains, locus YNL250W, strain rad50, hits give low values 1.04 | S. cerevisiae deletion strains, locus YNL271C, strain bni1, hits give low values 1.02 | S. cerevisiae deletion strains, locus YNL298W, strain CLA4, hits give low values 1.01 | S. cerevisiae deletion strains, locus YNL307C, strain MCK1, hits give low values 1.03 | S. cerevisiae deletion strains, locus YNL322C, strain KRE1 (second series), hits give low values 1.01 | S. cerevisiae deletion strains, locus YNL322C, strain KRE1, hits give low values 1 | S. cerevisiae deletion strains, locus YNR049C, strain mso1, hits give low values 0.994 | S. cerevisiae deletion strains, locus YNR052C, strain pop2, hits give low values 1.01 | S. cerevisiae deletion strains, locus YOL012C, strain htz1 0.807 | S. cerevisiae deletion strains, locus YOL147C, strain pex11, hits give low values 1.03 | S. cerevisiae deletion strains, locus YOR001W, strain rrp6, hits give low values 1.01 | S. cerevisiae deletion strains, locus YOR061W, strain CKA2, hits give low values 1.02 | S. cerevisiae deletion strains, locus YOR069W, strain VPS5, hits give low values 1.01 | S. cerevisiae deletion strains, locus YOR070C, strain gyp1, hits give low values 0.995 | S. cerevisiae deletion strains, locus YOR080W, strain dia2, hits give low values 1.01 | S. cerevisiae deletion strains, locus YOR083W, strain WHI5, hits give low values 0.985 | S. cerevisiae deletion strains, locus YOR106W, strain vam3, hits give low values 1 | S. cerevisiae deletion strains, locus YOR136W, strain idh2, hits give low values 1.02 | S. cerevisiae deletion strains, locus YOR144C, strain elg1, hits give low values 1.02 | S. cerevisiae deletion strains, locus YOR184W, strain ser1, hits give low values 1.02 | S. cerevisiae deletion strains, locus YOR265W, strain rbl2, hits give low values 0.996 | S. cerevisiae deletion strains, locus YOR270C, strain vph1, hits give low values 0.937 | S. cerevisiae deletion strains, locus YOR290C, strain snf2, hits give low values 0.961 | S. cerevisiae deletion strains, locus YOR316C, strain cot1, hits give low values 1.01 | S. cerevisiae deletion strains, locus YPL051W, strain arl3, hits give low values 1.01 | S. cerevisiae deletion strains, locus YPL078C, strain atp4, hits give low values 0.96 | S. cerevisiae deletion strains, locus YPL106C, strain sse1, hits give low values 0.991 | S. cerevisiae deletion strains, locus YPL240C, strain hsp82, hits give low values 1 | S. cerevisiae deletion strains, locus YPL241C, strain CIN2, hits give low values 1 | S. cerevisiae deletion strains, locus YPR119W, strain clb2, hits give low values 1.01 | S. cerevisiae deletion strains, locus YPR141C, strain kar3, hits give low values 1.01 | S. cerevisiae deletion strains, locus YPR163C, strain tif3, hits give low values 1 | S. cerevisiae deletion strains, locus YPR167C, strain met16, hits give low values 1.01 | S. cerevisiae deletion strains, strain wtn01, hits give low values 1.02 | S. cerevisiae strains, strain wild type, hits give low values 1.01
